# Shown is part of a subset that was picked to be rich in hits.
# IDE exosite FP – insulin-degrading enzyme (human) exo-site inhibition; z-score at 20 µM; purified IDE, FL-6b probe fluorescence polarization; stronger effect = lower value; 6.3% of 17,000 active; AID 1259349;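 active = z-score of -3 or lower, meaning strong loss of probe binding signal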;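 also: His-tagged human IDE residues 42-1019 made in E. coli with 30 nM FL-6b probe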
# Target sequence (P14735 42-1019 limits assumed): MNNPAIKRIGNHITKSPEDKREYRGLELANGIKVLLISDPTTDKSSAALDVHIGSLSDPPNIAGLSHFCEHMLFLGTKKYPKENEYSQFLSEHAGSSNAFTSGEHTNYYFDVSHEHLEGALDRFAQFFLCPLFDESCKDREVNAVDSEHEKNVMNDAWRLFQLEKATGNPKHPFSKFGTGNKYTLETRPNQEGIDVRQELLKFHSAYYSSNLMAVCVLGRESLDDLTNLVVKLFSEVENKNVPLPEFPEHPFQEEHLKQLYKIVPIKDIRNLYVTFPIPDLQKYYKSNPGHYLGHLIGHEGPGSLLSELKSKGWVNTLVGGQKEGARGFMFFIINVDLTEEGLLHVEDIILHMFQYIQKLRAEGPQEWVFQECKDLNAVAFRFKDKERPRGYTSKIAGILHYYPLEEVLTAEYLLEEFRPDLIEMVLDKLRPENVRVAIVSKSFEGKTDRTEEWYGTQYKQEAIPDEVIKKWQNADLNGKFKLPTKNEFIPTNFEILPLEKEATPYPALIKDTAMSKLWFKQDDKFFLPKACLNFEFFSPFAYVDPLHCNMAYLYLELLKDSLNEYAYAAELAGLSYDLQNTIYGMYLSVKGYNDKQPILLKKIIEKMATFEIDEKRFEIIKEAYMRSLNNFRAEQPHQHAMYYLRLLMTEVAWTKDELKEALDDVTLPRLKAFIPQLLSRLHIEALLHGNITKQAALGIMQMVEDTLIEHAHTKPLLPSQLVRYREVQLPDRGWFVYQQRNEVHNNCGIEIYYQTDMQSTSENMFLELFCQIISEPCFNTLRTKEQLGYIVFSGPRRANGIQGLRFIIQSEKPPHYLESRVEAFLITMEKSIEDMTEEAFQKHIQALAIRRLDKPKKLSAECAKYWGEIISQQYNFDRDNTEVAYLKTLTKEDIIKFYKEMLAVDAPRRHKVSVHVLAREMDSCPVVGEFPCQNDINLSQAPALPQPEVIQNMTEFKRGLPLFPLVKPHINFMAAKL
# Hits are given with their value; - = inactive.
SMILES,IDE exosite FP
Cc1cccc(-c2ccc([C@H]3[C@H]4CN(Cc5ccncc5)CCCCN4[C@H]3CO)cc2)c1,-5
COc1ccccc1C#Cc1ccc([C@@H]2[C@H](C#N)N(C(=O)C3CC3)[C@H]2CO)cc1,-9.3
CCS(=O)(=O)N1CC(=O)N2[C@@H](CO)[C@H](c3ccc(C#CCC4CCCC4)cc3)[C@@H]2C1,-
C[C@@H]1CN([C@H](C)CO)C(=O)c2ccccc2-c2ccccc2CO[C@@H]1CN(C)C(=O)CCC(F)(F)F,-
C[C@@H]1CN([C@H](C)CO)C(=O)c2ccccc2-c2ccccc2CO[C@@H]1CN(C)S(=O)(=O)Cc1ccccc1,-
Cc1ccc(-c2ccc([C@@H]3[C@@H](CO)N4C(=O)CN(C(=O)Nc5ccc(F)cc5)C[C@H]34)cc2)cc1,-
O=C(Nc1ccc(F)cc1)N1CC(=O)N2[C@H](CO)[C@@H](c3ccc(-c4ccccc4)cc3)[C@H]2C1,-
CCCC(=O)Nc1ccc2c(c1)C(=O)N(C)C[C@@H](OC)[C@H](C)CN(Cc1ccc(F)cc1)[C@H](C)CO2,-
O=C(c1ccc(F)cc1)N1CCCCN2[C@H](CO)[C@H](c3ccc(C#CC4(O)CCCC4)cc3)[C@H]2C1,-3.21
Cc1ccc(-c2ccc([C@@H]3[C@H](CO)N4CCCCN(C(=O)c5ccncc5)C[C@@H]34)cc2)cc1,-
CS(=O)(=O)N1CC(=O)N2[C@H](CO)[C@@H](c3ccc(C#CC4CCCC4)cc3)[C@@H]2C1,-
CCS(=O)(=O)N1CCCCN2[C@H](CO)[C@@H](c3ccc(-c4cccc(C#N)c4)cc3)[C@@H]2C1,-
O=C(Nc1cccc(F)c1)N1CC(=O)N2[C@H](C1)[C@@H](c1ccc(-c3ccccc3F)cc1)[C@@H]2CO,-
O=C(Nc1ccccc1)N1CCCCN2[C@H](C1)[C@@H](c1ccc(C#Cc3cccnc3)cc1)[C@@H]2CO,-
CCC(=O)NC[C@H]1[C@@H](c2ccccc2)[C@H](CO)N1C(=O)C1CCC1,-
COCC(=O)NC[C@@H]1[C@@H](c2ccc(C3=CCCC3)cc2)[C@H](CO)N1C(C)=O,-
COc1ccccc1-c1ccc([C@H]2[C@H](CO)N3CCCCN(S(=O)(=O)c4cn(C)cn4)C[C@@H]23)cc1,-
COc1cccc(C#Cc2ccc([C@H]3[C@H](CO)N4C(=O)CN(C(C)=O)C[C@@H]34)cc2)c1,-5.4
O=S(=O)(c1cccc(F)c1)N1CC[C@@H]2[C@H]1c1cc(C#Cc3ccccc3F)ccc1N[C@@H]2CO,-
CCCC#Cc1ccc([C@@H]2[C@@H](CO)N3C(=O)CN(C(=O)c4ccccn4)C[C@H]23)cc1,-
CCC(=O)N1CCCCN2[C@H](C1)[C@@H](c1ccc(-c3cccc(C#N)c3)cc1)[C@@H]2CO,-
Cc1cccc(-c2ccc([C@H]3[C@@H](CO)N4C(=O)CN(C(=O)NC5CCCCC5)C[C@@H]34)cc2)c1,-10.1
C/C=C/c1ccc([C@@H]2[C@@H](CO)N(Cc3nccs3)C23CN(CC2CCCC2)C3)cc1,-
O=C(c1cnccn1)N1CC(=O)N2[C@H](CO)[C@H](c3ccc(-c4cccc(F)c4)cc3)[C@H]2C1,-
O=C(Nc1ccccc1)N1CCCCN2[C@H](CO)[C@@H](c3ccc(C#Cc4cccnc4)cc3)[C@@H]2C1,-
SMILES,IDE exosite FP
CS(=O)(=O)N1CC(=O)N2[C@H](C1)[C@@H](c1ccc(C#Cc3ccc(F)cc3)cc1)[C@@H]2CO,-
Cc1noc(C)c1S(=O)(=O)Nc1ccc2c(c1)CC(=O)N([C@@H](C)CO)C[C@H](C)[C@@H](CN(C)Cc1ccc(Oc3ccccc3)cc1)O2,-4.3
OC[C@@H]1[C@H](c2ccc(-c3ccccc3)cc2)[C@H]2CN(CCC(F)(F)F)CCCCN12,-
CN(C)C(=O)c1cccc(-c2ccc([C@H]3[C@@H](CO)N(C(=O)C4CC4)[C@H]3C#N)cc2)c1,-
C[C@@H]1CCCCO[C@@H](CN(C)Cc2ccc(C(F)(F)F)cc2)[C@@H](C)CN([C@@H](C)CO)C(=O)c2cc(NC(=O)Nc3cccc4ccccc34)ccc2O1,-
O=C(C1CCOCC1)N1CC(=O)N2[C@H](C1)[C@@H](c1ccc(C#Cc3cccc(F)c3)cc1)[C@@H]2CO,-9.43
OC[C@H]1[C@@H](c2ccc(-c3ccccc3)cc2)[C@@H]2CN(Cc3cncnc3)CCCCN12,-
Cc1ccccc1S(=O)(=O)N1CCCCN2[C@H](CO)[C@H](c3ccc(-c4cccnc4)cc3)[C@@H]2C1,-
O=C(Nc1ccccc1F)N1CCCCN2[C@H](CO)[C@H](c3ccc(C#Cc4ccccc4)cc3)[C@@H]2C1,-
COc1ccccc1-c1ccc([C@H]2[C@@H](C#N)N(C(=O)C3CCC3)[C@H]2CO)cc1,-5
CN1c2ccc(C#Cc3cccnc3)cc2[C@@H]2[C@@H](CCN2C(=O)CN2CCOCC2)[C@H]1CO,-
C[C@H]1CN([C@@H](C)CO)C(=O)c2ccccc2-c2ccccc2CO[C@@H]1CN(C)C(=O)CCC(F)(F)F,-
CCC(=O)N1CC(=O)N2[C@H](CO)[C@H](c3ccc(C#Cc4cccnc4)cc3)[C@H]2C1,-
CN1C(=O)c2cc(NC(=O)c3cnccn3)ccc2OC[C@H]2O[C@@H](CC(=O)N[C@H]3CCN(Cc4ccccc4)C3)CC[C@H]21,-
O=C(c1cc2c(c(-c3cccc(Br)c3)n1)[C@@H](CCO)NC2)N1CCCCC1,-
O=C(Nc1ccccc1F)N1CCCCN2[C@@H](CO)[C@@H](c3ccc(C#Cc4cccnc4)cc3)[C@@H]2C1,-
N#Cc1ccc(-c2ccc([C@H]3[C@H](CO)N4C(=O)CN(C(=O)C5CC5)C[C@@H]34)cc2)cc1,-
O=C(c1ccc2c(c1)OCO2)N1CC(=O)N2[C@H](CO)[C@H](c3ccc(C#Cc4ccccc4)cc3)[C@H]2C1,-
COc1cccc(-c2ccc([C@H]3[C@@H](CO)N4C(=O)CN(C(=O)NC(C)C)C[C@@H]34)cc2)c1,-5.4
COc1ccc2c3c(n(C)c2c1)[C@@H](CO)NCC31CN(C(=O)Nc2ccccc2F)C1,-
Cc1ccccc1S(=O)(=O)N1CCCCN2[C@H](C1)[C@H](c1ccc(-c3cncnc3)cc1)[C@@H]2CO,-
O=S(=O)(c1ccc(F)cc1)N1CCCCN2[C@@H](CO)[C@@H](c3ccc(-c4ccccc4)cc3)[C@@H]2C1,-
O=C(CC1CC1)N1CC(=O)N2[C@@H](CO)[C@H](c3ccc(C#Cc4ccccc4)cc3)[C@@H]2C1,-11
COCC(=O)NC[C@H]1N[C@H](CO)[C@@H]1c1ccc(-c2ccccc2)cc1,-
C[C@@H]1CN([C@@H](C)CO)C(=O)c2cccc(N(C)C)c2O[C@@H]1CN(C)C(=O)Nc1ccc(F)cc1,-
SMILES,IDE exosite FP
CCS(=O)(=O)N1CCCCN2[C@@H](CO)[C@@H](c3ccc(-c4ccccc4C)cc3)[C@@H]2C1,-14
Cc1cccc(-c2ccc([C@@H]3[C@@H](CO)N4CCCCN(C(=O)c5cccnc5)C[C@H]34)cc2)c1,-4.3
Cc1cccc(-c2ccc([C@H]3[C@@H](CO)N4CCCCN(C(=O)NC(C)C)C[C@H]34)cc2)c1,-13
COc1ccc(C[C@@H]2CCn3nncc3COC[C@H](c3ccccc3)NC2=O)cc1,-
N#C[C@H]1[C@@H](c2ccc(-c3ccccc3F)cc2)[C@@H](CO)N1C(=O)C1CCC1,-
O=C(c1cnccn1)N1CC(=O)N2[C@@H](CO)[C@H](c3ccc(C#CCc4ccccc4)cc3)[C@@H]2C1,-
COc1cccc(-c2ccc([C@H]3[C@@H](CO)N4C(=O)CN(C(=O)c5cccnc5)C[C@H]34)cc2)c1,-4.92
CS(=O)(=O)N1CC(=O)N2[C@H](C1)[C@H](c1ccc(C#Cc3cccc(F)c3)cc1)[C@@H]2CO,-8.36
N#C[C@H]1[C@@H](c2ccccc2)[C@@H](CO)N1S(=O)(=O)c1ccc(F)cc1,-

# Assay outcomes (PubChem BioAssay)
